Compound activity (PubChem)
Only a selection was taken, and hits are over-represented in it overall.
TTR transcr act: TTR transcription activation, primary screen. SH-SY5Y TTR promoter Gaussia luciferase, luminescence; 100% = recombinant luciferase protein wells. activation, % at 16.7 µM. 92,000 tested, 1.3% active;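 active = activation above the mean of all tested compounds plus 3 SD, cut at about 9.5% in these data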;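 note: cells exposed to compounds for one day before reading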
HuH7 TTR inh: HuH7 TTR transcription inhibition, counter-screen | shares compounds with TTR transcr act | HuH7 TTR promoter-Gaussia luciferase reporter, luminescence | 1,100 tested, 4% active | inhibition, % at 16.7 µM | AID 1117279;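 active = average inhibition above the solvent-only control wells' mean plus 3 SD, cut at about 15% in these data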;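 note: inhibitors lower well luminescence so higher value means more inhibition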
TTR up confirm: confirmation of human transthyretin transcription activators. activation, % at 16.7 µM. 1,100 tested, under 10 active. SHSY5Y TTR promoter Gaussia luciferase, luminescence; 100% = purified Lucia enzyme wells, no cells. shares compounds with TTR transcr act;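 active = mean activation above a set limit taken from the earlier primary screen, cut at about 11% in these data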
Large screens that a line does not name were inactive (follow-up assays come after a bar, where shown).

O=C(O)C1CCCCC1C(=O)Nc1ccc(F)c(F)c1 (configuration not stated)	TTR transcr act 11.9 | HuH7 TTR inh inactive | TTR up confirm inactive
O=C(/C=C/c1cccc([N+](=O)[O-])c1)OCC(=O)N1CCCCC1	none
CCOc1cc(C(=O)NCCCNC(=O)c2cc(OCC)c(OCC)c(OCC)c2)cc(OCC)c1OCC	TTR transcr act 12 | HuH7 TTR inh inactive | TTR up confirm inactive
Cc1ccc(C#N)c(SCc2cc3c(cc2Cl)OCO3)n1	none
CC1(C)CC(Cc2nc(=S)[nH][nH]2)C(=O)O1 (configuration not stated)	none
Cc1ccc2ccccc2c1C(O)c1ncc(-c2cccc(C(F)(F)F)c2)[nH]1 (configuration not stated)	none
Nc1c(C(=O)Nc2ccccc2F)sc2nc(-c3ccco3)ccc12	none
O=C(Nc1ccc(Cl)cc1)C1Cc2c(-c3ccc(Cl)cc3)ccnc2O1 (configuration not stated)	none
COC(=O)[C@@]12C[C@@H](CC(=O)NCc3ccc(C)o3)C(=O)N(Cc3ccccc3)C1=CCC(C)(C)C2	none
CCn1c(CCNC(=O)c2ccc(Cl)cc2Cl)n[nH]c1=S	none
O=C(NC(=S)NC1CCSC1=O)c1cccs1 (configuration not stated)	none
COC(=O)NCc1ccc2c(c1)OCO2	none
O=C1C2C3C=CC(C4CC34)C2C(=O)N1c1cccc2ccccc12 (configuration not stated)	none
CC(C)c1cc(-c2n[nH]c(=S)n2Cc2ccccc2)cs1	TTR transcr act 11 | HuH7 TTR inh inactive | TTR up confirm inactive
COc1ccc(C2c3c(ccc4ccccc34)Oc3ncn4nc(-c5ccco5)nc4c32)cc1 (configuration not stated)	none
Cc1ccc2[nH]c(=O)c(COC(=O)c3cccs3)cc2c1	none
Cn1cccc1/C=N/NC(=O)Cc1ccccc1	none
COCCNc1nc(N2CCCCC2)c2cnn(C)c2n1	none
COC(=O)c1cc(NCc2ccccc2F)ccc1N1CCOCC1	TTR transcr act 10.4 | HuH7 TTR inh inactive | TTR up confirm inactive
CN1C2=N[C@H](c3ccccc3Br)CC(=O)N2/C(=C\c2ccccc2)[C@@H]1c1ccccc1	none
CCCC1CCC2(CC1)CCC2OC(=S)NCCc1ccc(Cl)cc1 (configuration not stated)	none
Cc1nn(C)c(C)c1CN(C(=O)C1CCC(=O)N(C2CCCCCC2)C1)C(C)C (configuration not stated)	none
CC[C@]12c3[nH]c4cc(CCC(=O)N(C)C)ccc4c3CCN1C(=O)[C@@H](CC(=O)NCc1ccc(OC)c(OC)c1)C[C@@H]2C(=O)N1CCN(C(=O)C2CC2)CC1	none
C=CCN(C(=O)[C@@H](C)[C@@H](O)c1ccc(C(C)=O)cc1)c1ccccc1	none
O=C(CCN1CCOCC1)NCc1ccccc1	none
CCOc1ccc(-n2c(SCC(=O)Nc3cc(C)on3)nc3c([nH]c4ccccc43)c2=O)cc1	none
C/C=C\C=C/C(=O)Nc1cccc(C2=NOC3(C2)C[C@H](C(N)=O)N(C(=O)CC)C3)c1 (some centres not stated)	none
Cc1nc(-c2nnc(SCC(=O)Nc3ccc(Cl)cc3)n2C)cs1	TTR transcr act 23 | HuH7 TTR inh inactive | TTR up confirm inactive
CCOC(=O)[C@@]12CCCC=C1N(CCc1ccc(Cl)cc1)C(=O)[C@H]2CC(=O)NCc1ccc(C)o1	none
Cc1cccc(CN2CCC(n3nccc3NC(=O)CCCc3ccccc3)CC2)c1	none
O=C(O)C1(C(=O)O)CCC2(CCCCC2)CC1	TTR transcr act 10.0 | HuH7 TTR inh inactive | TTR up confirm inactive
COC(=O)[C@]12C[C@H](CC(=O)NCc3cccc(C(F)(F)F)c3)C(=O)N(CCc3ccc(OC)c(OC)c3)C1=C[C@H](COCc1ccccc1)O[C@@H]2C	none
CCN(Cc1ccccc1)C(=O)COC(=O)Cn1cnc2ccccc21	none
COC(=O)COc1ccc(S(=O)(=O)Nc2ccc3c(c2)OCO3)cc1Cl	none
CC(C)(C)[C@@H]1COC(=O)[C@H](Cc2ccc(F)cc2)C/C=C\C[C@@H](CC(=O)N(CCO)Cc2ccccc2)C(=O)N1	none
COc1cccc(NC(=O)CSc2c3c(nc4ccccc24)CCCC3)c1	TTR transcr act 9.9 | HuH7 TTR inh inactive | TTR up confirm inactive
Cc1nc2cc(C(=O)N3CCN(C)CC3)ccc2n1C	none
O=C(Cc1ccccc1)NN1C(=O)/C(=C/c2ccccc2C(=O)O)SC1=S	none
Cc1noc(NC(=O)c2ccc(F)cc2)c1C#N	TTR transcr act 14.4 | HuH7 TTR inh inactive | TTR up confirm inactive
CC(C)(C)NC(=O)C(c1ccco1)N(Cc1ccc(F)cc1)C(=O)c1snc(C(N)=O)c1N (configuration not stated)	TTR transcr act 10.3 | HuH7 TTR inh inactive | TTR up confirm inactive
C/C(=N\NC(=O)c1c[nH]c2ccccc12)c1ccco1	none
O=C(Nc1ccc(Cl)cc1Cl)OC1CCC12CCC(c1ccccc1)CC2 (configuration not stated)	none
O=C(NCc1ccc2c(c1)OCO2)C1CCN(S(=O)(=O)N2CCCCC2)CC1	none
COc1ccccc1N(C(=O)c1snc(C(N)=O)c1N)C(C(=O)NCCC(C)C)c1ccco1 (configuration not stated)	none
Cc1ccc(NCCC(=O)c2cccc([N+](=O)[O-])c2)c(C)c1	TTR transcr act 16.4 | HuH7 TTR inh inactive | TTR up confirm inactive
CC(=O)N1CCN(Cc2cc(=O)oc3ccccc23)CC1	none
Cc1ccc(S(=O)(=O)n2ccc(-c3cccc(OCc4c(F)cccc4Cl)c3)n2)cc1	none
